Activity calls are given as the source filed them.
Assays:
[1] = target: Albumin (Bos taurus) (UniProt P02769); experiment: bovine serum albumin binders on microarray, profiling panel, artefact control for SMM control protein annotation, biochemical, small-molecule microarray, Alexa647 label, 635/667 nm fluorescence (AID 1118); settings: BSA-A647 binding, fluorescence 635 nm, higher = more signal;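 also: score merges 667 nm emission intensity and signal-to-noise per printed compound spot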
[2] = small-molecule microarray binders of probe aXIP, primary screen, biochemical, NeuroSMM set, 635/667 nm fluorescence (AID 1119); settings: higher = more signal, called active from +8 up or from −8 down;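 also: probe is the protein aXip251-270 applied at 1 µg/mL to compound-printed slides; binding of probe to printed compounds measured as 667 nm fluorescence plus signal to noise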
[3] = small-molecule binders of probe aNOTCH3, primary screen, biochemical, small-molecule microarray, 635/667 nm fluorescence (AID 1120); settings: higher = more signal;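 also: probe is a biotin-tagged antibody raised against NOTCH3 rather than NOTCH3 protein; score merges spot fluorescence near 667 nm with spot signal to noise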
[4] = small-molecule binders of probe aNOTCH2, primary screen, biochemical, small-molecule microarray, 635/667 nm fluorescence (AID 1121); settings: higher = more signal;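 also: score merges feature fluorescence read at 667 nm with its signal to noise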
[5] = target: Carbonic anhydrase 2 (Homo sapiens) (UniProt P00918); experiment: CAII small-molecule binders, profiling panel, biochemical, small-molecule microarray, Alexa647-labelled CAII (AID 1122); settings: CAII-A647 binding fluorescence, higher = more signal
[6] = COS7 lysate on small-molecule microarray, probe aHis, 635 nm (AID 1123); settings: COS7 cell lysate, fluorescence, higher = more signal;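 also: z-score combines 667nm fluorescence intensity with signal-to-noise per printed compound spot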
[7] = compound binding in COS7 lysate, probe aLAP1, primary screen, cell lysate, small-molecule microarray (AID 1124); settings: probe aLAP1, fluorescence, higher = more signal;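 also: lysate comes from COS7 cells expressing LAP1 and is applied at 0.3 µg/mL; score merges spot fluorescence near 667 nm with signal-to-noise over triplicate slides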
[8] = test system: Sam68 (KHDRBS1); experiment: Sam68 small-molecule binders, primary screen, biochemical, small-molecule microarray, 635 nm fluorescence (AID 1125); settings: small-molecule microarray binding, higher = more signal;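 also: score merges 667 nm channel intensity with signal to noise over triplicate slides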
[9] = test system: Chordin-like protein 2 (CHRDL2); experiment: CHRDL2 small-molecule binders, primary screen, biochemical, small-molecule microarray, 635 nm fluorescence (AID 1126); settings: small-molecule microarray binding, fluorescence 635 nm; higher = more signal;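 also: printed compound slides probed with Chrdl2 protein at 4 µg/mL for 1 h at 4 C; score merges 667 nm emission intensity with signal to noise over three replicate slides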
[10] = target: Concanavalin-A (Canavalia ensiformis) (UniProt P02866); experiment: ConA small-molecule binders, primary screen, artefact control for SMM control protein annotation, biochemical, small-molecule microarray, Alexa647 label, 635 nm (AID 1127); settings: ConA-A647 binding fluorescence, higher = more signal;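 also: z combines 667 nm emission intensity with signal-to-noise across three replicate slides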
[11] = anti-His antibody binders, primary screen, artefact control for SMM control protein annotation, biochemical, small-molecule microarray, 635 nm fluorescence (AID 1128); settings: anti-His Alexa647 antibody binding, higher = more signal;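 also: score merges feature fluorescence with signal-to-noise for each printed compound spot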
[12] = test system: Human papillomavirus type 1a E7 protein (residues 1-88); experiment: HPV1a E7 small-molecule binders, primary screen, biochemical, small-molecule microarray, residues 1-88, 635 nm (AID 1129); settings: small-molecule microarray binding, fluorescence 635 nm; higher = more signal
[13] = target: Focal adhesion kinase 1 (Homo sapiens) (UniProt Q05397); experiment: small-molecule microarray binders of FAK, primary screen, biochemical, 635/667 nm fluorescence, BSA, DTT (AID 1130); settings: PTK2 binding, 635 nm fluorescence, higher = more signal;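 also: composite of spot emission at 667 nm and signal to noise over triplicate slides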
[14] = test system: Fibrinogen (Alexa647-labelled); experiment: fibrinogen binders on compound microarrays, profiling panel, artefact control for SMM control-protein annotation, biochemical, small-molecule microarray, 635/667 nm fluorescence (AID 1131); settings: fibrinogen-A647 binding fluorescence, higher = more signal;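 also: z-score merges 667 nm fluorescence with per-spot signal-to-noise over triplicate slides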
[15] = target: Follistatin (Homo sapiens) (UniProt P19883); experiment: follistatin binders on small-molecule microarrays, primary screen, biochemical, small-molecule microarray, 635/667 nm fluorescence (AID 1132); settings: FST binding, 635 nm fluorescence, higher = more signal
[16] = target: Fibroblast growth factor 2 (Homo sapiens) (UniProt P09038); experiment: FGF2 binders on small-molecule microarrays, primary screen, biochemical, small-molecule microarray, 635/667 nm fluorescence (AID 1133); settings: small-molecule microarray binding, FGF2, fluorescence 635/667; higher = more signal
[17] = mitochondrial membrane potential change in A549 cells, profiling panel, cell-based, JC-1 fluorescence, basal, 24 h, 100 nL (AID 1138); settings: higher = more signal;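 also: A549 lung adenocarcinoma cells under basal conditions with no added stimulus; test concentration not given here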
[18] = test system: Lefty1; experiment: Lefty1 binders on small-molecule microarrays, primary screen, biochemical, small-molecule microarray, 635/667 nm fluorescence (AID 1139); settings: small-molecule microarray binding, fluorescence 635/667; higher = more signal
[19] = test system: wheat germ agglutinin (Triticum aestivum), Alexa647-labelled; experiment: wheat germ agglutinin binders on compound microarrays, profiling panel, artefact control for SMM control-protein annotation, biochemical, small-molecule microarray, 635/667 nm fluorescence (AID 1140); settings: WGA-A647 binding, 635 nm fluorescence, higher = more signal;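 also: score merges 667 nm feature emission with signal to noise over triplicate slides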
[20] = target: Luciferin 4-monooxygenase (Photinus pyralis) (UniProt P08659); experiment: firefly luciferase enzyme inhibitors, primary screen, biochemical, luminescence, purified enzyme, 2006 set (AID 1141); settings: SteadyGlo luminescence, 30 min, higher = more signal, called active from +8 up or from −8 down;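 also: cell-free assay with purified firefly luciferase at 100 ng per well in PBS; test concentration not given here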
Chain of Luciferin 4-monooxygenase (Photinus pyralis) (P08659 whole entry, looked up): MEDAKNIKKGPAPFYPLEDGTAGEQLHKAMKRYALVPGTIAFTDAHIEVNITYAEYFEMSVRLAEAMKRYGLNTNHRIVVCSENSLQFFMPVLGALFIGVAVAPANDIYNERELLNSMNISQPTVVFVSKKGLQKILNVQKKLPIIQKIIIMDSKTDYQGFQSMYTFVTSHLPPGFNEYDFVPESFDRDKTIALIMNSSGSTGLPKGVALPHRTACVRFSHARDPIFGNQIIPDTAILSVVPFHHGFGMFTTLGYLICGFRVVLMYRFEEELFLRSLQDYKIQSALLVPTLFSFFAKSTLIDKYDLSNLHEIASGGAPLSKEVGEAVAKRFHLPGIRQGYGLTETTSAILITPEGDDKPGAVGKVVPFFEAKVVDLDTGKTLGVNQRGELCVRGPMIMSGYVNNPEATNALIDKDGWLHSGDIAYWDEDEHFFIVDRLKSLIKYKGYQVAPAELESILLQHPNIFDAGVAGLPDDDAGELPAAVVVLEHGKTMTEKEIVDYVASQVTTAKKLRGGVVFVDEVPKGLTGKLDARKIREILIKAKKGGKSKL

Chain of Fibroblast growth factor 2 (Homo sapiens) (P09038 whole entry, looked up): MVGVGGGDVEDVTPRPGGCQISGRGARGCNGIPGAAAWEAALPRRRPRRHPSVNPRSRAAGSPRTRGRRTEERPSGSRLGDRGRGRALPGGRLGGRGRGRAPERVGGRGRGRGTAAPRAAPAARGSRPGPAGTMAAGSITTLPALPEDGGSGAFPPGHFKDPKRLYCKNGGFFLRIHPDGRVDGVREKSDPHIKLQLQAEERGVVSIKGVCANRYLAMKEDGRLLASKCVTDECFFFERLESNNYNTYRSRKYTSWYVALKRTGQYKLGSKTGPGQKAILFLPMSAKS
Chain of Concanavalin-A (Canavalia ensiformis) (P02866 whole entry, looked up): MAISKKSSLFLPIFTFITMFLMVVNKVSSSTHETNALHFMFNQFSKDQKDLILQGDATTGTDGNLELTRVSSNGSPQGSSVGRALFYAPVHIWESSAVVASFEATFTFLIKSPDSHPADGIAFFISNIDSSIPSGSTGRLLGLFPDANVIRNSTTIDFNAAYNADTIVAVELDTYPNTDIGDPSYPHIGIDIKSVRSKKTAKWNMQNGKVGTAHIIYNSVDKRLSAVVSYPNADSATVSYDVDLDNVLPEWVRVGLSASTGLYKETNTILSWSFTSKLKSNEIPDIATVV
Chain of Follistatin (Homo sapiens) (P19883 whole entry, looked up): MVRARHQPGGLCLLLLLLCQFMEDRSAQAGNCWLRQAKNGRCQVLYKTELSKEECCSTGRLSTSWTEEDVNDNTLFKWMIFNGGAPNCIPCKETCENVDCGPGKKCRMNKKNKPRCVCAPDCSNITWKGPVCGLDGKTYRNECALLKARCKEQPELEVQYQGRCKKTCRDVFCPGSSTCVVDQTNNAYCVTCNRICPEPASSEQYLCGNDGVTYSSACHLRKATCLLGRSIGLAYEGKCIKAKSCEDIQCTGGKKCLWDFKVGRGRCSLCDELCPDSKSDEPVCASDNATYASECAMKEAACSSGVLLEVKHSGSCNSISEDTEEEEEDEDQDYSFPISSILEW
Chain of Albumin (Bos taurus) (P02769 whole entry, looked up): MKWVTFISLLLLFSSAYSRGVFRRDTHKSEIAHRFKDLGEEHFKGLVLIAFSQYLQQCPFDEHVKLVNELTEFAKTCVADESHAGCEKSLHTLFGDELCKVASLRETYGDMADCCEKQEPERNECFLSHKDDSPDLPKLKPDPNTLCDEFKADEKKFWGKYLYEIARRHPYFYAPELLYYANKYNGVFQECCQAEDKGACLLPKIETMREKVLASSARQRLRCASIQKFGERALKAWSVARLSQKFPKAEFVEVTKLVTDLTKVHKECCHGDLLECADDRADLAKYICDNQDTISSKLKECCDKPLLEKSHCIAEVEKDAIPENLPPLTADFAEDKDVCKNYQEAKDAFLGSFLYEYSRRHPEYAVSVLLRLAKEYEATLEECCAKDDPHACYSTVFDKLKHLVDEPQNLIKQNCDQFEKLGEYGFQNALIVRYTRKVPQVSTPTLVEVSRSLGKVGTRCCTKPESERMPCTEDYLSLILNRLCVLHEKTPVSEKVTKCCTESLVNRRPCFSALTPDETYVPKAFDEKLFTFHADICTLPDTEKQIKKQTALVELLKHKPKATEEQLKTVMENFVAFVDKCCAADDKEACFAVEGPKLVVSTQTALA
Chain of Focal adhesion kinase 1 (Homo sapiens) (Q05397 whole entry, looked up): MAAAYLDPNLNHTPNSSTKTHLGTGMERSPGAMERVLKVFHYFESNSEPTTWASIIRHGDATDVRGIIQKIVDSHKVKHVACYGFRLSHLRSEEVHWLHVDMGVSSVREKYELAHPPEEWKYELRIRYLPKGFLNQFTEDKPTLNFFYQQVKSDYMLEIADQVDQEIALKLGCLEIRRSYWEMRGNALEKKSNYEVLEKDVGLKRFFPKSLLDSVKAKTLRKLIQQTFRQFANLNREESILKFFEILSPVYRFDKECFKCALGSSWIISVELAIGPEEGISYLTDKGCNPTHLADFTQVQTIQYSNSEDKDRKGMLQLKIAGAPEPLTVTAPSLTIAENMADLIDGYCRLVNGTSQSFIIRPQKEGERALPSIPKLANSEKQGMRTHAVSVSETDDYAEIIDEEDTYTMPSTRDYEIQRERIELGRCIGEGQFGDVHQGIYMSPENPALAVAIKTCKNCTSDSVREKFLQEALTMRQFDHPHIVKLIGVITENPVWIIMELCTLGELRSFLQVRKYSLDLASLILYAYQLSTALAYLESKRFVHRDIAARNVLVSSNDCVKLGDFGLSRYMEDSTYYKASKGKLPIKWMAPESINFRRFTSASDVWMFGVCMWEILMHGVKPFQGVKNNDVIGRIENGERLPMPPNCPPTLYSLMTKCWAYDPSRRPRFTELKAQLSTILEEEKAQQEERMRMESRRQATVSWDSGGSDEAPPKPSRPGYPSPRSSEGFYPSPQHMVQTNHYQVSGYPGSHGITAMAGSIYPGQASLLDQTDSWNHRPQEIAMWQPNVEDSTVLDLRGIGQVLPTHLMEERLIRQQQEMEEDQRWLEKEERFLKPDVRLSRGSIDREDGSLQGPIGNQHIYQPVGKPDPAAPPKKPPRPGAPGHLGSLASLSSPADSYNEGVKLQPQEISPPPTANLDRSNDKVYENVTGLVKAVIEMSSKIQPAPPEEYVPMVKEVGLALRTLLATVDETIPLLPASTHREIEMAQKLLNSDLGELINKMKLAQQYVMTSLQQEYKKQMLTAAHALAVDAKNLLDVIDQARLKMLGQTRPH

With CC(C)CON=C1C[C@@H](O)[C@@H](O)[C@@H]2[C@@H]3C(=O)N(Cc4ccc5c(c4)OCO5)C(=O)[C@@H]3CC[C@@H]12 the composite z-score [1] was 0.713, the composite Z-score [2] was 0.311 (inactive) and the composite z-score [3] was -0.179. For the same compound, the composite z-score [4] was -0.0891, the composite z-score [5] was 0.614 and the composite z-score [6] was 0.862. It also gave a composite z-score [7] of -0.0121, a composite z-score [8] of 0.853 and a composite z-score [9] of -0.0113. The composite z-score [10] was 0.922, the composite z-score [11] was 0.918 and the composite z-score [12] was 0.245. The composite z-score [13] was 0.227, the composite z-score [14] was 0.655 and the composite z-score [15] was 0.0087. The composite z-score [16] was 1.22, the z-score [17] was 0.0679 and the composite z-score [18] was -0.0226. The composite z-score [19] was 0.0667 and the z-score [20] was 0.966 (inactive).

For O=C1[C@H]2[C@H]3[C@H](O)[C@H](O)CC(=NOC[C@@H](O)COCc4ccco4)[C@@H]3CC[C@H]2C(=O)N1c1cccc(Oc2ccccc2)c1, the composite z-score [1] was -0.407, the composite Z-score [2] was -0.352 (inactive) and the composite z-score [3] was -0.147. It also gave a composite z-score [4] of -0.22, a composite z-score [5] of -0.0803 and a composite z-score [6] of -0.704. For the same compound, the composite z-score [7] was -0.0713, the composite z-score [8] was -1.43 and the composite z-score [9] was 0.381. The composite z-score [10] was 0.391, the composite z-score [11] was -1.01 and the composite z-score [12] was -0.964. For the same compound, the composite z-score [13] was -0.535, the composite z-score [14] was -0.535 and the composite z-score [15] was 0.942. For the same compound, the composite z-score [16] was 0.285, the z-score [17] was -0.268 and the composite z-score [18] was 0.0743. For the same compound, the composite z-score [19] was 0.196 and the z-score [20] was 0.921 (inactive).

In the case of CC(CCN1CCCCc2nc(C)c(C)cc21)=NO[C@H](C)c1cn([C@@H]2COC[C@H]2O)nn1, the composite z-score [1] is reported as 0.43, the composite Z-score [2] is reported as -1.61 (inactive) and the composite z-score [3] is reported as 0.156. For the same compound, the composite z-score [4] was 0.0097, the composite z-score [5] was 0.616 and the composite z-score [6] was 0.298. For the same compound, the composite z-score [7] was 0.0986, the composite z-score [8] was 1.2 and the composite z-score [9] was 1.49. It also gave a composite z-score [10] of 0.685, a composite z-score [11] of 0.968 and a composite z-score [12] of 0.12. The composite z-score [13] was 0.422, the composite z-score [14] was 0.41 and the composite z-score [15] was 1.26. For the same compound, the composite z-score [16] was 1.33, the z-score [17] was -0.624 and the composite z-score [18] was 1.38. For the same compound, the composite z-score [19] was -0.0522 and the z-score [20] was 1.05 (inactive).

In the case of CCN1C(=O)[C@H]2[C@H]3[C@H](O)[C@H](O)CC(=NOC[C@@H](O)COCc4ccco4)[C@H]3CC[C@H]2C1=O, the composite z-score [1] is reported as 0.532, the composite Z-score [2] is reported as 0.525 (inactive) and the composite z-score [3] is reported as -0.18. The composite z-score [4] was -0.16, the composite z-score [5] was 0.093 and the composite z-score [6] was -0.303. It also gave a composite z-score [7] of 0.0965, a composite z-score [8] of 0.971 and a composite z-score [9] of 1.5. It also gave a composite z-score [10] of -1.26, a composite z-score [11] of -1.13 and a composite z-score [12] of -0.516. For the same compound, the composite z-score [13] was 0.0699, the composite z-score [14] was -0.554 and the composite z-score [15] was 1.39. For the same compound, the composite z-score [16] was 1.66, the z-score [17] was 0.0801 and the composite z-score [18] was 1.55. The composite z-score [19] was -0.976 and the z-score [20] was -0.941 (inactive).

For CO[C@@H]1[C@H](O)CO[C@H]1C=Cc1ccccc1, the composite z-score [1] was 0.24, the composite Z-score [2] was -0.173 (inactive) and the composite z-score [3] was -0.127. It also gave a composite z-score [4] of -0.0956, a composite z-score [5] of 0.405 and a composite z-score [6] of 0.402. The composite z-score [7] was 0.388, the composite z-score [8] was 0.243 and the composite z-score [9] was 0.144. The composite z-score [10] was 0.17, the composite z-score [11] was 0.286 and the composite z-score [12] was 0.219. For the same compound, the composite z-score [13] was 0.0086, the composite z-score [14] was 0.543 and the composite z-score [15] was 0.251. For the same compound, the composite z-score [16] was 0.273, the z-score [17] was -0.75 and the composite z-score [18] was 0.28. For the same compound, the composite z-score [19] was -0.07 and the z-score [20] was -0.339 (inactive).
